PubChem BioAssay AID1851 (National Center for Advancing Translational Sciences (NCATS), 2009)
Out of some 16,000 compounds screened, about 2,600 (16%) were called active. Inconclusive results (about 20%) are left out. Not all results are given here. Unmarked numbers belong to inactive results. The call rests on the fitted dose curve; in most records, active means well fitted curve in the direction sought with a large enough effect; inconclusive means small, poorly fitted or top-dose-only effect, or effect the other way; inactive means no such curve, though single readings can be large or run the other way.

The compounds below were run against Cytochrome P450 2D6 (Homo sapiens) (UniProt P10635) (assay: Cytochrome panel assay with activity outcomes). Conditions: recombinant CYP, pro-luciferin dealkylation, luminescence, p450-cyp2d6; series mostly up to 57.1 µM; activity, negative = inhibition: at the top concentration.
Procedure: The P450 gene superfamily is involved in the metabolism and clearance of xenobiotics. This assay used various human CYP P450 isozymes to measure the dealkylation of various pro-luciferin substrates to luciferin. The luciferin is then measured by luminescence after the addition of a luciferase detection reagent. Pro-luciferin substrate concentration in the assay was equal to its KM for its CYP P450 isozyme. Inhibitors and some substrates limit the production of luciferin, and decrease measured luminescence.
NCGC Assay Protocol Summary:
1, Reagent, 2 uL, Isozyme and Pro-Luciferin
2, Library compounds, 23 nl, 40 uM to 0.24 nM dilution series
3, Controls, 23 nl, Isozyme specific inhibitor
4, Reagent, 2 uL, NADPH regeneration solution
5, Incubation time, 60 min, Isozyme specific temperature
6, Reagent, 4ul, Detection reagent
7, Incubation time, 20 min, Isozyme specific temperature
8, Detection, 1 sec, ViewLux luminescent read
The luciferase-based P450-GloTM Screening Systems were obtained from Promega (Madison, WI) for CYP 1A2 (V9770), CYP 2C9 (V9790), CYP2 C19 (V9880), CYP 2D6 (V9890), and CYP 3A4 Luciferin-PPXE (V9910) and were adapted for 1,536-well microplates and an automated protocol. The control compounds furafylline for 1A2 (F124), sulfaphenazole for CYP 2C9 (S0758), ketoconazole for CYP 2C19 (K1003), quinidine for 2D6 (Q3625), and ketoconazole for 3A4 (K1003) were purchased from Sigma Aldrich (St. Louis, MO). Recombinant P450 enzymes were obtained from baculovirus constructs expressed in insect cells (BD/Gentest).
Medium-binding white solid Kalypsys plates used. Mixtures kept on ice. 1A2: 10 nM 1A2, 100 uM Luc-ME, 100 mM KPO4; 2C9: 10 nM 2C9, 100 uM Luc-H, 25 mM KPO4; 2C19: 5 nM 2C19, 10 uM Luc-H EGE, 50 mM KPO4; 2D6: 5 nM 2D6, 30 uM Luc-ME EGE, 100 mM KPO4; 3A4: 10 nM, 25 uM Luc-PPXE. All amounts are reflected in their final concentration, working concentration is 2x.
NADPH regeneration solution: 1.3 mM NADP+, 3.3 mM glucose-6-phosphate, 3.3 mM MgCl2, 0.4 U/mL glucose-6-phosphate dehydrogenase for all isozymes, 200 mM KPO4 for 3A4. Mixture prepared at RT but kept on ice during automated run.
RT incubation in auxilliary plate hotel for 1A2, 2D6, and 3A4; 37C for 2C9 and 2C19.
Keywords: P450, CYP1A2, CYP2C19, CYP2C9, CYP2D6, CYP3A4, Luciferase, MLSMR, MLSCN, NIH Roadmap, qHTS, NCGC
On the % scale 0 is the no-effect control and ±100 the full control effect.

Sequence of Cytochrome P450 2D6 (Homo sapiens) (P10635 whole entry, looked up): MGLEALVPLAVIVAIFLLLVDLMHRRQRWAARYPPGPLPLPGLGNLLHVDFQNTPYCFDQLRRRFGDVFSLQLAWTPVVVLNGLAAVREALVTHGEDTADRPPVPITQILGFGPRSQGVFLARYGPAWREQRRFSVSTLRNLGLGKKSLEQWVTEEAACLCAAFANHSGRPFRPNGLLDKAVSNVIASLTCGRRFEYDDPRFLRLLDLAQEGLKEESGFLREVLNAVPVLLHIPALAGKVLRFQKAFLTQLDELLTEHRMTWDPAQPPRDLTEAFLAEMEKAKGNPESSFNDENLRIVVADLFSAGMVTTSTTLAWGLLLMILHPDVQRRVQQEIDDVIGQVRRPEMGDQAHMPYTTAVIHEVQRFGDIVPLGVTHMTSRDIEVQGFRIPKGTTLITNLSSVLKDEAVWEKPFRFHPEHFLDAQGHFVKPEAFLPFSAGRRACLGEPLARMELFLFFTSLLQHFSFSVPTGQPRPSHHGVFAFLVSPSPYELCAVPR

| Structure (SMILES) | activity, negative = inhibition | AC50 |
| --- | --- | --- |
| COc1ccc(NC(=O)N2CC3(CCN(S(C)(=O)=O)CC3)C2)cc1 | -6.07% |  |
| COc1ccc(/C=N/NC(=O)c2sccc2OCc2ccc(F)cc2)cc1OC | 0.295% |  |
| CCCc1ccc(C2C3=C(CC(C)(C)CC3=O)NC3=C2C(=O)c2ccccc23)cc1 (stereo unspecified) | 3.78% |  |
| CC(C)CO/N=C1/C[C@@H](O)[C@@H](O)[C@@H]2[C@@H]3C(=O)N(Cc4ccc5c(c4)OCO5)C(=O)[C@H]3CC[C@@H]12 | -15.9% [at 11.4 µM] |  |
| CCN(c1ccccc1)S(=O)(=O)c1ccc(NC(=S)NC(=O)c2cccs2)cc1 | -14.7% |  |
| COc1ccc(C(=O)Nc2cccc(/C(C)=N/NC(=O)c3ccc([N+](=O)[O-])cc3)c2)cc1OC | -12% |  |
| COc1ccc([N+](=O)[O-])cc1N(CC(O)CN(CC(C)C)CC(C)C)S(=O)(=O)c1ccccc1 (stereo unspecified) |  | 0.398 µM (active) |
| Cc1ccc(OCCNC(=O)c2cc(-n3cnnc3)ccc2Cl)cc1C | 29.2% |  |
| CC(=O)NCCc1ccc(O)c(O)c1 | -0.325% |  |
| O=C(Nc1ccccc1C(=O)O)c1ccc2ccccc2n1 | 18.1% |  |
| CCOC(=O)CSC1=C(C#N)C(C)C2=C(CCCC2=O)N1 (stereo unspecified) | -12.6% |  |
| O=C1Nc2cc(C(=O)N3CCOCC3)ccc2SC1N1CCOCC1 (stereo unspecified) | 22.1% |  |
| O=C(/C=C/Nc1ccccc1)c1ccc(Oc2ncccn2)cc1 | -24.4% |  |
| COc1ccc(N2C(=O)NC3CC2(C)Oc2ccccc23)cc1OC (stereo unspecified) | -0.582% |  |
| FC(F)(F)c1nc2ccccc2nc1N/N=C/c1ccc(Cl)cc1 |  | 0.631 µM (active) |
| C[C@H](NC(=O)Cn1cncn1)c1ccccc1 | 9.25% |  |
| Cn1cc([N+](=O)[O-])c(C(=O)Nc2cc(Oc3cccnc3)cc([N+](=O)[O-])c2)n1 |  | 12.6 µM (active) |
| COc1ccc(C2/C(=C(/O)c3ccccc3)C(=O)C(=O)N2c2ccccn2)c(OC)c1 (stereo unspecified) | 1.83% |  |
| O=c1ccc(-c2ccccc2)n[nH]1 | 2.58% [at 11.4 µM] |  |
| C/C(N)=C(/C#N)C(=O)CSc1nnc(COc2cc(C)ccc2C)o1 | 0.41% |  |
| CC(=O)[C@H](C(=N)C#N)C(=O)Nc1ccccc1 | 5.49% [at 11.4 µM] |  |
| O=C(Cn1cnc2ccccc21)NC(c1ccccc1)c1ccccc1 |  | 7.08 µM (active) |
| Cc1cc(C)cc(-n2nnc(C(=O)NCc3ccccc3Cl)c2N)c1 | -18.7% |  |
| CCc1noc(C)c1C(=O)Nc1nc(-c2cc(C)ccc2C)c(C)s1 | -10.5% |  |
| COC(=O)C1C(O)=C(C=NCc2ccccc2)C(=O)CC1(C)C (stereo unspecified) | 3.16% |  |
| COC(=O)c1ccc(CCc2cc(O)ccc2O)cc1 | 7.07% [at 11.4 µM] |  |

| Structure (SMILES) | activity, negative = inhibition | AC50 |
| --- | --- | --- |
| CC(=O)N1CCN(S(=O)(=O)c2ccccc2)C1c1ccccc1 (stereo unspecified) | -7.43% |  |
| N#CCCn1c(=O)c(-c2ccc(Cl)cc2)nc2cnc(Oc3cccc(Cl)c3)nc21 | 8.48% |  |
| O=C1C(=O)N(Cc2ccc(Cl)c(Cl)c2)c2ccccc21 |  | 3.98 µM (active) |
| CS(=O)(=O)N1CCC2(CCCN(C(=O)Nc3cccc(C#N)c3)C2)CC1 | -4% |  |
| Clc1ccc(Cn2c(-c3cccnc3Cl)nc3ccccc32)c(Cl)c1 |  | 7.94 µM (active) |
| CCOc1ccc(N/N=C(/C#N)C(N)=O)cc1 | -4.83% |  |
| CC(=O)NN1C(=O)c2ccc(Oc3ccc([N+](=O)[O-])cc3)cc2C1=O | -5.87% |  |
| CC(C)CC(=O)Nc1sc2c(c1C#N)CC(C)(C)NC2(C)C |  | 7.94 µM (active) |
| CC1=C(C(=O)OCc2ccccc2)C(c2cccnc2)c2c(n(C)c(=O)n(C)c2=O)N1 (stereo unspecified) | -24.1% |  |
| COc1ccc(CCNC(=O)COc2ccc(S(=O)(=O)NC3CCCCC3)cc2Cl)cc1 |  | 15.8 µM (active) |
| CCOC(=O)c1cc2c(=O)n3ccccc3nc2n(CCCOC)c1=NC(=O)C(C)(C)C | -7.61% |  |
| O=C(NNc1nc2ccccc2s1)C1CC1 | -14.5% |  |
| CCn1c2ccccc2c2cnc(N=CN(C)C)c(C#N)c21 |  | 1.41 µM (active) |
| N[C@H](C(=O)O)c1ccc(O)c(C(=O)O)c1 | -6.21% |  |
| CCNc1ncc2nc(-c3ccc(F)cc3)c(=O)n(C)c2n1 | 0.213% |  |
| COc1ccccc1C(=O)NN1C(=O)C2C3C=CC(O3)C2C1=O (stereo unspecified) | 3.94% |  |
| O=C(c1ccco1)N1CCC2(CCCN(Cc3ccncc3)C2)CC1 |  | 3.16 µM (active) |
| O=Nc1c(-c2c(O)[nH]c3ccccc23)[nH]c2ccccc12 | 12.1% |  |
| COc1ccc(/C(O)=C2\C(=O)C(=O)N(c3cc(C)on3)C2c2ccc(OC)c(OC)c2)cc1OC (stereo unspecified) | 12.4% |  |
| CN1CCN(c2ncc3nc(-c4cccc(C#N)c4)c(=O)n(CCC#N)c3n2)CC1 | 2.23% |  |
| COc1ccc(-n2c(-c3ccccc3)nc(=S)c3c2CCCC3)cc1 | -26.4% |  |
| CCCOc1ccc(CSC(CC(=O)O)C(=O)O)cc1 (stereo unspecified) | 7.86% |  |
| CCOC(=O)c1c(NC(=O)CSc2nnc(C)s2)sc2c1CCCCC2 |  | 7.94 µM (active) |
| O=C(c1cccc(F)c1)N1CCC2(CCCN(c3ccccc3)C2)CC1 | -3.85% |  |
| CC1CN(C(NC(=O)C(C)(C)C)C(Cl)(Cl)Cl)CC(C)O1 (stereo unspecified) | 21.1% |  |
